Screens from PubChem BioAssay.
Compounds with a hit are over-represented: about 1.1% of the library has one in this group of screens.
CIT2-GFP yeast: alters CIT2-GFP fluorescence in TOR pathway yeast screen | S. cerevisiae CIT2-GFP strain, flow cytometry, 3 h; 100 means same as DMSO wells | GFP response vs DMSO, % at 10 µM | 320,000 tested, 0.065% active | AID 2029;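 active means GFP response relative to DMSO above a set limit, near the screen mean plus 3 SD, cut at about 150% in these data; inconclusive means Fewer than 70 cells measured for a yeast strain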;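 further: ratio of well median GFP fluorescence to mean of DMSO wells on the plate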
RPL19A TOR yeast: yeast TOR pathway RPL19A-GFP modulation. S. cerevisiae RPL19A-GFP strain, flow cytometry, 3 h; active compounds read low. percent response vs DMSO, % at 10 µM. 330,000 tested, 0.3% active. AID 2025;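 active means percent response vs DMSO below 50%; inconclusive means fewer than 70 events counted for the yeast strain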;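 further: median channel GFP fluorescence of the barcoded RPL19A-GFP strain; lower means less RPL19A-GFP as with rapamycin TOR inhibition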
AGP1 TOR yeast: yeast TOR pathway AGP1-GFP modulation; S. cerevisiae AGP1-GFP multiplex flow cytometry, 3 h; GFP as percent of DMSO wells; GFP response vs DMSO, % at 10 µM; 320,000 tested, 0.02% active;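 active means GFP response relative to DMSO above a set limit, near screen average plus 3 SD, cut at about 150% in these data; inconclusive means fewer than 70 cells counted for the yeast strain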;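 further: median GFP channel fluorescence of the gated AGP1 strain per well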
LAP4-GFP MLPCN: alters LAP4-GFP fluorescence in TOR pathway yeast screen; GFP response vs DMSO, % at 10 µM; 320,000 tested, 0.34% active; S. cerevisiae LAP4-GFP multiplex, flow cytometry GFP, 3 h; median GFP as percent of DMSO wells; AID 2023;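 active means GFP response vs DMSO above a set limit, about the screen mean plus 3 SD, cut at about 150% in these data; inconclusive means under 70 cell events counted for the yeast strain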
VLA-4 inh: inhibition in a human VLA-4 binding assay. P13612. VLA-4 expressing cells, ligand binding flow cytometry. inhibition, % (about 7 µM as worked out from the volumes in the protocol). 330,000 tested, 0.2% active. AID 2557; in the data active means inhibition above about 50%
MEP2-GFP yeast: modulators of TOR pathway MEP2-GFP in S. cerevisiae; S. cerevisiae MEP2-GFP strain, flow cytometry GFP, 3 h; 100% = DMSO control level; GFP response vs DMSO, % at 10 µM; 330,000 tested, 0.51% active; AID 2016;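 active means GFP response versus DMSO above a set limit, roughly screen mean plus 3 SD, cut at about 180% in these data; inconclusive means fewer than 70 cells counted for a yeast strain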;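 further: median GFP fluorescence of the barcode-gated MEP2-GFP cells per well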
Of the large screens only hits and unclear results are named; the others gave an inactive call; [ ] = dose if it differs, or a comment.

CCC(c1nnnn1Cc1ccccc1)N(Cc1ccco1)Cc1cc2cc(OC)ccc2[nH]c1=O (configuration not stated)	CIT2-GFP yeast inconclusive, MEP2-GFP yeast 180[may fluoresce violet] (no result: AGP1 TOR yeast)
COc1cccc(C(=O)CSc2nccn2C)c1	none
CCOC(=O)C1(CCCc2ccccc2)CCN(C(=O)c2cncs2)CC1	none
CCCn1c(=N)c(C(=O)NCC2CCCO2)cc2c(=O)n3cccc(C)c3nc21 (configuration not stated)	CIT2-GFP yeast inconclusive, RPL19A TOR yeast inconclusive, AGP1 TOR yeast inconclusive, LAP4-GFP MLPCN inconclusive, MEP2-GFP yeast inconclusive
CCN(c1ccccc1)S(=O)(=O)c1ccc(N2CCN(c3ccc(O)cc3)CC2)nc1	none
O=C(CSc1nnc(C2CC2)n1Cc1ccccc1)N1CCNC1=O	none
C[C@]12C=CC(=O)C=C1CC[C@@H]1[C@@H]2[C@@H](O)C[C@@]2(C)[C@H]1CC[C@]2(O)C(=O)COC(=O)CCC(=O)O	CIT2-GFP yeast inconclusive, MEP2-GFP yeast 345.6[may fluoresce violet]
COc1cc2[nH]c(Cl)c([N+](=O)[O-])c2cc1OC	CIT2-GFP yeast inconclusive, MEP2-GFP yeast 273[may fluoresce violet]
C(=N\Nc1nc(Nc2ccccc2)nc(N2CCOCC2)n1)/c1c[nH]c2ccccc12	CIT2-GFP yeast inconclusive, RPL19A TOR yeast 42.1[may fluoresce violet], AGP1 TOR yeast inconclusive, MEP2-GFP yeast 447.5[may fluoresce violet]
COc1ccc(/C=C/C(=O)NC(=S)NNC(=O)Cc2cccs2)cc1	none
c1cc2c(cc1C1CCCCC1)c1c3n2CCCNC3CCC1 (configuration not stated)	LAP4-GFP MLPCN 188
CCOc1ccc(NC(=O)C/C(C)=N/NC(=O)COc2ccc(Br)cc2C)cc1	CIT2-GFP yeast inconclusive, MEP2-GFP yeast 252.1[may fluoresce violet]
N=c1ccn(CC(=O)c2ccc(-c3ccccc3)cc2)cc1	LAP4-GFP MLPCN 153.8
CS(=O)(=O)c1ccc(Cl)c(NC(=O)COC(=O)CCCN2C(=O)c3cccc4cccc(c34)C2=O)c1	none
Cc1ccc(C(C(=O)NC2CCCCC2)N(CCCN2CCOCC2)C(=O)c2snc(C(N)=O)c2N)cc1 (configuration not stated)	RPL19A TOR yeast 41.4, MEP2-GFP yeast 181.5
c1ccc(-c2nnsc2Sc2ccccn2)cc1	none
COC(=O)C1=C(N)Oc2cc(C)n(CC3CCCO3)c(=O)c2C1c1ccccc1OC (configuration not stated)	CIT2-GFP yeast inconclusive, AGP1 TOR yeast inconclusive, MEP2-GFP yeast 247[may fluoresce violet]
CC1CCCC(NC(=O)COC(=O)c2cccs2)C1C (configuration not stated)	none
CC(=O)C[C@H](O)CC(=O)[C@H]1OC(=O)CCCCCCc2ccccc21	none
CCc1ccc(/C=C2\CN(CC)Cc3c2nc2ccccc2c3C(=O)O)cc1	CIT2-GFP yeast inconclusive, MEP2-GFP yeast 453.1[may fluoresce violet]
N=c1c(S(=O)(=O)c2ccccc2)cc2c(=O)n3ccccc3nc2n1Cc1cccnc1	none
Cc1ccccc1N(CC(=O)O)S(C)(=O)=O	CIT2-GFP yeast inconclusive, MEP2-GFP yeast 229[may fluoresce violet] (no result: AGP1 TOR yeast)
CC1Cc2nc(SCC(=O)NCC3CCCO3)n(-c3ccc(F)cc3)c(=O)c2S1 (configuration not stated)	none
NC(=O)C1CCN(c2cc(Cl)ccc2[N+](=O)[O-])CC1	RPL19A TOR yeast 41[may fluoresce violet], MEP2-GFP yeast inconclusive (no result: CIT2-GFP yeast, AGP1 TOR yeast, LAP4-GFP MLPCN)
O=C1ON=C(c2ccccc2)/C1=C/c1ccccc1	none
CCOC(=O)C1(CCCc2ccccc2)CCN(C(=O)c2cc(C)nn2CC)CC1	CIT2-GFP yeast 151.1, MEP2-GFP yeast 615.2
COc1ccc(NC(=O)CCN2CCN(S(=O)(=O)c3cc(Cl)ccc3OC)CC2)cc1	MEP2-GFP yeast 178 (no result: RPL19A TOR yeast)
COc1ccc(C(=O)C2CCCN(Cc3c(F)ccc(F)c3F)C2)c(OC)c1 (configuration not stated)	none
O=S(=O)(NC1=NCCCCC1)c1ccc2sc(NS(=O)(=O)c3ccc4ccccc4c3)nc2c1	CIT2-GFP yeast inconclusive, RPL19A TOR yeast 40.7[may fluoresce violet], MEP2-GFP yeast 243.2[may fluoresce violet]
CC(C)C(=O)Nc1cccc(C(=O)Nc2cc([N+](=O)[O-])ccc2Cl)c1	none
CCCCCn1c(=N)c(S(=O)(=O)c2ccc(Cl)cc2)cc2c(=O)n3cccc(C)c3nc21	CIT2-GFP yeast inconclusive, AGP1 TOR yeast inconclusive, MEP2-GFP yeast 297[may fluoresce violet]
O=C1CC(NS(=O)(=O)c2ccc(F)cc2)CN1c1ccc2c(c1)OCCO2 (configuration not stated)	none
